Experimental data as given in PMC7862700, “An all-to-all approach to the identification of sequence-specific readers for epigenetic DNA modifications on cytosine”.

Legend:
Experiment in all cases: DAPPL (digital affinity profiling via proximity ligation, sequencing); 10 mM Tris-HCl pH 7.5, 50 mM NaCl, 1 mM DTT, 4% glycerol, room temperature, 30 min; GST-TFs on glutathione beads, 16-mer random dsDNA library, 0.1% formaldehyde crosslink after washing; high values mean tight binding
FEV = target: T1, FEV (Homo sapiens, UniProt Q99581 1-238); details: protein: recombinant; tags: N-terminal GST; dsDNA, one strand shown
T1 sequence: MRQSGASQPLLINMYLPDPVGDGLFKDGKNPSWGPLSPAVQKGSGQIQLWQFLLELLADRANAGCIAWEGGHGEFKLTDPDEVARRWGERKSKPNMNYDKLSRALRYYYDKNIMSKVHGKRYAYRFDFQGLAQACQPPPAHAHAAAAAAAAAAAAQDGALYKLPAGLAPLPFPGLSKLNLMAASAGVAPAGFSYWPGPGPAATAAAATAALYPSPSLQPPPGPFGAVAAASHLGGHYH
Outline: (§1)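 Binding signal is each hexamer's read frequency for a factor divided by its frequency in the tag-only sample. The factors were GST-fused human transcription factors from yeast, captured on glutathione beads, DNA-barcoded and pooled with that sample. Pools were incubated with 200 nmole of a random double-stranded 16-mer DNA library in Tris/NaCl/DTT/glycerol buffer at room temperature for 30 min, then washed, crosslinked with 0.1% formaldehyde, proximity-ligated with BsaI/T4 ligase (1 h, 37 °C), PCR-amplified and sequenced on an Illumina NextSeq500.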

ETV5 = ETV5 (Homo sapiens, UniProt P41161 1-510); details: protein: recombinant; tags: N-terminal GST; dsDNA, one strand shown
Outline: as §1

HSF1 = HSF1 (Homo sapiens, UniProt Q00613 1-529); details: protein: recombinant; tags: N-terminal GST; chain copies: 3; dsDNA, one strand shown
Outline: as §1

SPIC = target: T2, SPIC (Homo sapiens, UniProt Q8N5J4 1-248); details: protein: recombinant; tags: N-terminal GST; dsDNA, one strand shown
T2 sequence: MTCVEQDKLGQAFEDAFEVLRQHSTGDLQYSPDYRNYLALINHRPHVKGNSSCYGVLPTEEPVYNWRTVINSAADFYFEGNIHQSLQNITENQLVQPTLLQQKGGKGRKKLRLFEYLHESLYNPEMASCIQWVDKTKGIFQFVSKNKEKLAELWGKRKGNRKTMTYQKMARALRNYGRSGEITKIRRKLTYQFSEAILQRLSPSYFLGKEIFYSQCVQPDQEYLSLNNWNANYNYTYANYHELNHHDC
Outline: as §1

ELF4 = ELF4 (Homo sapiens, UniProt Q99607 1-663); details: protein: recombinant; tags: N-terminal GST; dsDNA, one strand shown
Outline: as §1

ELK4 = target: T3, ELK4 (Homo sapiens, UniProt P28324-2 1-405); details: protein: recombinant; tags: N-terminal GST; dsDNA, one strand shown
T3 sequence: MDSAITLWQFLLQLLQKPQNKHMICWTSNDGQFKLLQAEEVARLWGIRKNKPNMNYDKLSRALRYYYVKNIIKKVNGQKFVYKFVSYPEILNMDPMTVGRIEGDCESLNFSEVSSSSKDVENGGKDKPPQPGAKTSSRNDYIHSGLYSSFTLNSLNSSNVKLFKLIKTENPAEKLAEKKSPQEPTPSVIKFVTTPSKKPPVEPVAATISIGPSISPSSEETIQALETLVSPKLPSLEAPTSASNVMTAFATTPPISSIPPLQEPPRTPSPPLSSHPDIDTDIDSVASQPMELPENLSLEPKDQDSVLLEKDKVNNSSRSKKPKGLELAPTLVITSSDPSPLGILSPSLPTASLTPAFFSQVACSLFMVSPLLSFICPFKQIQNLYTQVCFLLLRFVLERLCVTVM
Outline: as §1

ETV2 = target: T4, ETV2 (Homo sapiens, UniProt O00321 1-342); details: protein: recombinant; tags: N-terminal GST; dsDNA, one strand shown
T4 sequence: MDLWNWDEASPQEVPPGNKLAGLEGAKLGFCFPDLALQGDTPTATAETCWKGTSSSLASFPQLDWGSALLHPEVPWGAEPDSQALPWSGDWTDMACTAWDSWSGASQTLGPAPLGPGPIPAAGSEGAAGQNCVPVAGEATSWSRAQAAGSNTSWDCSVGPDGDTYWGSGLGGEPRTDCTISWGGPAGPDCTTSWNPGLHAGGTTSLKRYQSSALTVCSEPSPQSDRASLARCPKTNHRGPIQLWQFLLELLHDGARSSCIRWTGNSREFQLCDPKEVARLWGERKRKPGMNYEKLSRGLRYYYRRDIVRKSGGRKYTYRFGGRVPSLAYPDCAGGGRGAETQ
Outline: as §1

ELF3 = target: T5, ELF3 (Homo sapiens, UniProt P78545 1-371); details: protein: recombinant; tags: N-terminal GST; dsDNA, one strand shown
T5 sequence: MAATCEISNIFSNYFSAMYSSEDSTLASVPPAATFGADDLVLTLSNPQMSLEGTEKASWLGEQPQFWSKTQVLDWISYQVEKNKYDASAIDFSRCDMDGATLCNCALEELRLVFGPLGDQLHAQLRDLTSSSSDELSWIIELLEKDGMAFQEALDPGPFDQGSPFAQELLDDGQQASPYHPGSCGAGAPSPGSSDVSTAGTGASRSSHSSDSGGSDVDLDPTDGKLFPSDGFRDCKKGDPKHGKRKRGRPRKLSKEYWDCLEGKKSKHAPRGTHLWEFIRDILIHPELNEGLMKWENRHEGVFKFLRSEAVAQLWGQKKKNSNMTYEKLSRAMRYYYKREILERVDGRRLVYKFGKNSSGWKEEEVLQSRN
Outline: as §1

CRX = CRX (Homo sapiens, UniProt O43186 1-299); details: protein: recombinant; tags: N-terminal GST; dsDNA, one strand shown
Outline: as §1

ETV1 = ETV1 (Homo sapiens, UniProt P50549 1-477); details: protein: recombinant; tags: N-terminal GST; dsDNA, one strand shown
Outline: as §1

ERF = target: T6, ERF (Homo sapiens, UniProt P50548 1-548); details: protein: recombinant; tags: N-terminal GST; dsDNA, one strand shown
T6 sequence: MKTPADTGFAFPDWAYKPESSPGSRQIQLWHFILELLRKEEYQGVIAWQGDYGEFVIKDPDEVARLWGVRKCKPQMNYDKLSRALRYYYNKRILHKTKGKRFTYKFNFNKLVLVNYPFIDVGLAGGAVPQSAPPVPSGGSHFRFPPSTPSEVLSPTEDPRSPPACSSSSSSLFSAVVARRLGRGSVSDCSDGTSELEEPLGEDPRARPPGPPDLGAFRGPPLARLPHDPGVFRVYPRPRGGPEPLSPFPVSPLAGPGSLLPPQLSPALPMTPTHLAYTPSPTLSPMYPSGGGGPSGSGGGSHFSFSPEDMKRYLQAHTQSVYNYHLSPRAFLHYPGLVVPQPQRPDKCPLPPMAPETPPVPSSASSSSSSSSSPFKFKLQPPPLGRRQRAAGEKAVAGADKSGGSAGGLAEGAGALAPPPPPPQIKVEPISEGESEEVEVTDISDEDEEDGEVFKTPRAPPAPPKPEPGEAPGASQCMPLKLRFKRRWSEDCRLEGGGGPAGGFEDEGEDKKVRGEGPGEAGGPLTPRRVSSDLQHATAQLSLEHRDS
Outline: as §1

ETV3L = target: T7, ETV3L (Homo sapiens, UniProt Q6ZN32 1-361); details: protein: recombinant; tags: N-terminal GST; dsDNA, one strand shown
T7 sequence: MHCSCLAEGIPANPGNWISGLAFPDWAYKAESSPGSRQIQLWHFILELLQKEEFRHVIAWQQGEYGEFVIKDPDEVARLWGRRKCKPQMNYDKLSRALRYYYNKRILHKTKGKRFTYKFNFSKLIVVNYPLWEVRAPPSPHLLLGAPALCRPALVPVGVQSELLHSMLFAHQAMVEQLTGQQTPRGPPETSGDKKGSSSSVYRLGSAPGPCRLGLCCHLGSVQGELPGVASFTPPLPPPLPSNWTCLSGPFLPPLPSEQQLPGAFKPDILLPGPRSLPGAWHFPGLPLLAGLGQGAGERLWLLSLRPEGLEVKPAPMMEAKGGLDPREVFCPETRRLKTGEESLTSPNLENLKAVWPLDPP
Outline: as §1

ETS2 = target: T8, ETS2 (Homo sapiens, UniProt P15036 1-469); details: protein: recombinant; tags: N-terminal GST; dsDNA, one strand shown
T8 sequence: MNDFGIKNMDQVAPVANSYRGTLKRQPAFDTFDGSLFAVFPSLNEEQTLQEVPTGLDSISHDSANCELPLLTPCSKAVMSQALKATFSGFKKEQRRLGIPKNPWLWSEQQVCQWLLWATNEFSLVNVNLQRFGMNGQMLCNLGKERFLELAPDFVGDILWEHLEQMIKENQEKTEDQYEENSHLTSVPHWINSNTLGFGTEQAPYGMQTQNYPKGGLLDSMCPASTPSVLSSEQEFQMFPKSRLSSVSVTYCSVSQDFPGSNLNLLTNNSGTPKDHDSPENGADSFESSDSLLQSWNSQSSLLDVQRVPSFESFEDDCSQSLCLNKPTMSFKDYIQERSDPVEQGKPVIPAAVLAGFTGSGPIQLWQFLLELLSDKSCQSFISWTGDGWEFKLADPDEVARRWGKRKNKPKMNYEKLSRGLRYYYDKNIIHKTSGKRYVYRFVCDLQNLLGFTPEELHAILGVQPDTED
Outline: as §1

SPDEF = target: T9, SPDEF (Homo sapiens, UniProt O95238 1-335); details: protein: recombinant; tags: N-terminal GST; dsDNA, one strand shown
T9 sequence: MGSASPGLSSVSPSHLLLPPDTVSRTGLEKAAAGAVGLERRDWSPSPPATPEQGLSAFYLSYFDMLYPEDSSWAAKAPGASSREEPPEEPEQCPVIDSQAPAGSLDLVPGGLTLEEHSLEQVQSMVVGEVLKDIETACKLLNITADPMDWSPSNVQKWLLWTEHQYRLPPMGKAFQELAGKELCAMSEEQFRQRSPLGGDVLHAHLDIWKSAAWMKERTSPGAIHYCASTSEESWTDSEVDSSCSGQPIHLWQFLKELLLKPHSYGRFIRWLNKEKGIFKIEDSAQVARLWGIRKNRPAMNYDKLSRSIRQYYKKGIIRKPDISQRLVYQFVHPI
Outline: as §1

ETV7 = target: T10, ETV7 (Homo sapiens, UniProt Q9Y603 1-341); details: protein: recombinant; tags: N-terminal GST; dsDNA, one strand shown
T10 sequence: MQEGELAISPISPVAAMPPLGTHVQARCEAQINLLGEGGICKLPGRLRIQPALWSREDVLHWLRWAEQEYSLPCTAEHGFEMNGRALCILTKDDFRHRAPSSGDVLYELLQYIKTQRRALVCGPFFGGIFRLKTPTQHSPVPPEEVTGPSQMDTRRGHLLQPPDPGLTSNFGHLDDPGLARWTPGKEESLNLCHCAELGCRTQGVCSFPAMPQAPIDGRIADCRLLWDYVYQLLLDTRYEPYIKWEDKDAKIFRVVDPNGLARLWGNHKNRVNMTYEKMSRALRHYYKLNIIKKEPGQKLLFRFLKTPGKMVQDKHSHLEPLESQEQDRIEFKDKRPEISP
Outline: as §1

ELF5 = target: T11, ELF5 (Homo sapiens, UniProt Q9UKW6-2 1-255); details: protein: recombinant; tags: N-terminal GST; dsDNA, one strand shown
T11 sequence: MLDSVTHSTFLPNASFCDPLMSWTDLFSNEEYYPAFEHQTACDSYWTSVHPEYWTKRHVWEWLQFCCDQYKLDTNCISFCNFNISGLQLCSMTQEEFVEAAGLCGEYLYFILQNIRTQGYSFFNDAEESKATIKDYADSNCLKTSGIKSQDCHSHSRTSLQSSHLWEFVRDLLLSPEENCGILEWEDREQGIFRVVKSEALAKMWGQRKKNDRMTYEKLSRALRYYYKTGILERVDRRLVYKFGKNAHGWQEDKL
Outline: as §1

ETV3 = target: T12, ETV3 (Homo sapiens, UniProt P41162-2 1-143); details: protein: recombinant; tags: N-terminal GST; dsDNA, one strand shown
T12 sequence: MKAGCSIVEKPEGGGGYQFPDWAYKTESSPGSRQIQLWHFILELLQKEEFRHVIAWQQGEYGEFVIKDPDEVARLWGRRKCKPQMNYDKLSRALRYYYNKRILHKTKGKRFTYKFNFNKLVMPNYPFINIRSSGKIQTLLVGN
Outline: as §1

ETV6 = ETV6 (Homo sapiens, UniProt P41212 1-452); details: protein: recombinant; tags: N-terminal GST; dsDNA, one strand shown
Outline: as §1

ETV6, sequence (P41212 whole entry): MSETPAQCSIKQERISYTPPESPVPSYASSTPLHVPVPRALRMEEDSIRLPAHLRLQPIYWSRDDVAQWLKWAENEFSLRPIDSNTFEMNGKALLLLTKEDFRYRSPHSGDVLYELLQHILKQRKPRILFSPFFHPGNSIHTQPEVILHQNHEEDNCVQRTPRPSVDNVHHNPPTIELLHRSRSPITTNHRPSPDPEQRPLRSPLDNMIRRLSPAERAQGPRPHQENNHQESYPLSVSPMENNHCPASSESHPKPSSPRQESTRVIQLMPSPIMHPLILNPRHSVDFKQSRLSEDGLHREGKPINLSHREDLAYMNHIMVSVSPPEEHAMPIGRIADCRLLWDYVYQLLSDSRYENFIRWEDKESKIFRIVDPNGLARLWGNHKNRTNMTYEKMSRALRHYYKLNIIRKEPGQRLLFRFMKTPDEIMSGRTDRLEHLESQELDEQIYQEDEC
ETV5, sequence (P41161 whole entry): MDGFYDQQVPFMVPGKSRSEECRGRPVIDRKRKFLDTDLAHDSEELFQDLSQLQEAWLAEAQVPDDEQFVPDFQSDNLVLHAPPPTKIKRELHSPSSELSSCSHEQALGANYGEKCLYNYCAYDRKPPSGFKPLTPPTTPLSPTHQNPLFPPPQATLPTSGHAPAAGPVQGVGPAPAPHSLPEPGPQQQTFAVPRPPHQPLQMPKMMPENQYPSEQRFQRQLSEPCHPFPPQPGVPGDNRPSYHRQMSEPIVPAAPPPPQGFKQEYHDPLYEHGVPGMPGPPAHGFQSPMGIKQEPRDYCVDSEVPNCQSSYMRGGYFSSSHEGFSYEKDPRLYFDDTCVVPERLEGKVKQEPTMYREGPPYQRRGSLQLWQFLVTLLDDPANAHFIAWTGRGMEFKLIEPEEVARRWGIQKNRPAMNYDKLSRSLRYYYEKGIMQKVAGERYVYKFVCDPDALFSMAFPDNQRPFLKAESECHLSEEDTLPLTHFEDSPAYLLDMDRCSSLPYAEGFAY
HSF1, sequence (Q00613 whole entry): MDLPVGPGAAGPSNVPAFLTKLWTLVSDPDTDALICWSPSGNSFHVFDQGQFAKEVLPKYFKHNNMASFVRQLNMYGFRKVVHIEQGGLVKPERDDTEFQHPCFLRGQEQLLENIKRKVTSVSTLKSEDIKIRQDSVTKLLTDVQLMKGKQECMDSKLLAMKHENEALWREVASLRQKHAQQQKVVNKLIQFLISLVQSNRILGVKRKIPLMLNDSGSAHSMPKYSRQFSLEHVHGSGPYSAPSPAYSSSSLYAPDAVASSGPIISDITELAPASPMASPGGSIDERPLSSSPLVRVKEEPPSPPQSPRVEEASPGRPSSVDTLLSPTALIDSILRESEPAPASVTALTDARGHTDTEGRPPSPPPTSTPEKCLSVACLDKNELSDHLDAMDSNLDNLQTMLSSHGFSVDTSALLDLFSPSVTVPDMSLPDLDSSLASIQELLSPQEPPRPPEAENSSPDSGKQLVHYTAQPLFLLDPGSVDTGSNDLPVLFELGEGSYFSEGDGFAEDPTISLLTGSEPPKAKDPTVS
ELF4, sequence (Q99607 whole entry): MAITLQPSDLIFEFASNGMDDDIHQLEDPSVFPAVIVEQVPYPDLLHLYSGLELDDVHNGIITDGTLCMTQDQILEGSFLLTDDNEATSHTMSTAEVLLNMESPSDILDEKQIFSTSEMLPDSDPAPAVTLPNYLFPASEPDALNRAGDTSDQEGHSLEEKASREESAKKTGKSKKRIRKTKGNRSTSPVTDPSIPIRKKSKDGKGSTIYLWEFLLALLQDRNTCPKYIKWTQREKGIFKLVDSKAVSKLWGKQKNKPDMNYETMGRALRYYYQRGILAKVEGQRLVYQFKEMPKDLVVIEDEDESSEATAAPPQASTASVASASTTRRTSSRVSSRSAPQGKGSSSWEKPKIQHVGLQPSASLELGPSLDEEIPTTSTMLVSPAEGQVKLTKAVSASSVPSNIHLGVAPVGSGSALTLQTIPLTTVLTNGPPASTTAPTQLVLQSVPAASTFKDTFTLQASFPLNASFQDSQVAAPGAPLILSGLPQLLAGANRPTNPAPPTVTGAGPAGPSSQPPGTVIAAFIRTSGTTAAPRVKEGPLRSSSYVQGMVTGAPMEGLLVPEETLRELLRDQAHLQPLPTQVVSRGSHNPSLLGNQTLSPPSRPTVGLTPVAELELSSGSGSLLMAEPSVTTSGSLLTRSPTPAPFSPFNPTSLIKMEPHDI
CRX, sequence (O43186 whole entry): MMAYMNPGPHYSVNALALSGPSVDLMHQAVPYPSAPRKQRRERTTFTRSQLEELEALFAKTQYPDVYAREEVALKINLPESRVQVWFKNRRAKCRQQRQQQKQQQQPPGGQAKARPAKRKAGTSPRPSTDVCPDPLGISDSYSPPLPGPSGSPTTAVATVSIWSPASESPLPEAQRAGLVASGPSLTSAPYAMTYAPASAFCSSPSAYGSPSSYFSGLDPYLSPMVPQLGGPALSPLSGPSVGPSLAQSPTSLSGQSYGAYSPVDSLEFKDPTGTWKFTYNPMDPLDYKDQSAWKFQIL
ETV1, sequence (P50549 whole entry): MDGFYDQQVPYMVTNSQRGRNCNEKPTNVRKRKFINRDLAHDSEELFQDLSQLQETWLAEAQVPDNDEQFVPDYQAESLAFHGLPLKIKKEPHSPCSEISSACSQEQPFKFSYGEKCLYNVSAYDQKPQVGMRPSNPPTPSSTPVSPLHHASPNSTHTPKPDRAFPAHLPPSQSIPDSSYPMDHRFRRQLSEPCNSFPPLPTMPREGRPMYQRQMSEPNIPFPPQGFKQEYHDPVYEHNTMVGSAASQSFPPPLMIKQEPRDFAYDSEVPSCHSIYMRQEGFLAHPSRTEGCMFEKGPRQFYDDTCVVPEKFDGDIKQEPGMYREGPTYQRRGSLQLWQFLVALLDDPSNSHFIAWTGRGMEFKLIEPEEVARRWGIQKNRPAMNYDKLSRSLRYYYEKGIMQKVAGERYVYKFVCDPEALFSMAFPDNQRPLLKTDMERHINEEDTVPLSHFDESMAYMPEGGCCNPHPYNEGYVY

CTCGAA
binding signal (FEV): 1.17 fold enrichment (6-mer frequency, TF over GST control) | binding signal (ETV5): 1.2 fold enrichment (6-mer frequency, TF over GST control) | binding signal (HSF1): 4.2 fold enrichment (6-mer frequency, TF over GST control) | binding signal (SPIC): 1.15 fold enrichment (6-mer frequency, TF over GST control) | binding signal (ELF4): 1.2 fold enrichment (6-mer frequency, TF over GST control) | binding signal (ELK4): 1.34 fold enrichment (6-mer frequency, TF over GST control) | binding signal (ETV2): 1.16 fold enrichment (6-mer frequency, TF over GST control) | binding signal (ELF3): 1.11 fold enrichment (6-mer frequency, TF over GST control) | binding signal (CRX): 1.9 fold enrichment (6-mer frequency, TF over GST control) | binding signal (ETV1): 1.1 fold enrichment (6-mer frequency, TF over GST control) | binding signal (ERF): 1.22 fold enrichment (6-mer frequency, TF over GST control) | binding signal (ETV3L): 1.24 fold enrichment (6-mer frequency, TF over GST control) | binding signal (ETS2): 1.2 fold enrichment (6-mer frequency, TF over GST control) | binding signal (SPDEF): 1.11 fold enrichment (6-mer frequency, TF over GST control) | binding signal (ETV7): 1.19 fold enrichment (6-mer frequency, TF over GST control) | binding signal (ELF5): 1.17 fold enrichment (6-mer frequency, TF over GST control) | binding signal (ETV3): 1.18 fold enrichment (6-mer frequency, TF over GST control) | binding signal (ETV6): 1.12 fold enrichment (6-mer frequency, TF over GST control)
